According to PubChem BioAssay (NCATS):
Where “and” joins values, the source holds several entries; their conditions need not be identical. Equal values may be shown once. Records with an inconclusive call do not appear. Calls of active or inactive are those of the source. Unless noted, calls follow the shape of the dose curve; as a rule, active = well fitted curve in the direction sought with a large enough effect; inconclusive = small, poorly fitted or top-dose-only effect, or another doubt; inactive = no such curve, though single readings can be large; an effect the other way counts as inactive or inconclusive.

Tests used:
[1] = Cell Viability - BJ (AID 421; calls by dose curve;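 also: potency is read from the fitted curve at half-maximal effect; cells exposed to compound for 40 hours at 37 °C before readout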); details: BJ fibroblast viability, qHTS
Method in brief: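 Normal human BJ foreskin fibroblasts, 1500/well in complete medium, treated 40 hr at 37 °C. Cellular ATP by CellTiter-Glo luminescence; normalized to DMSO and 100 uM tamoxifen, AC50 from Hill fit.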

[2] = Cell Viability - SK-N-SH (AID 435; calls by dose curve;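 also: potency is read from the fitted curve at half-maximal effect; compound exposure lasted 40 h at 37 °C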); details: SK-N-SH neuroblastoma cell viability qHTS
Method in brief: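 Human neuroblastoma line, 40 h exposure at 37 °C, ATP quantified via luciferase luminescence; DMSO and 100 uM tamoxifen define 0 and 100% inhibition for AC50 fitting.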

[3] = target: Mitogen-activated protein kinase 10 (Mus musculus) (UniProt Q61831); assay: JNK3 AlphaScreen Assay (AID 530; active = well fitted curve in either direction with a large enough effect, not every such curve was filed as active;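 also: kinase came from lysate of stimulated human HepG2 cells; signal reports phosphorylation of biotinylated GST-cJun 1-79 at Ser73 with 10 µM ATP; % is scaled to controls: 0 for no effect and ±100 for the full control effect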); details: JNK3 lysate, c-Jun phosphorylation; series mostly up to 57.1 µM
Method in brief: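 Activity was read by AlphaScreen after JNK3-containing HepG2 lysate (cytokine pre-activated) phosphorylated biotinylated GST-cJun with 10 uM ATP at room temperature. Phospho-Ser73 cJun antibody with Protein-A acceptor beads provided detection.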

[4] = Cell Viability - NIH 3T3 (AID 541); details: NIH 3T3 cell viability, qHTS; activity change, negative = cytotoxicity: at 92.2 µM (top of the series);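 also: cells exposed to compound for 40 hours; plate controls were DMSO alone for no effect and tamoxifen positive control for full effect; nearly all actives have a fitted effect of over 25% in size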
Method in brief: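 Cells seeded at 1000/well, rested 5 hr at 37 °C, then dosed and incubated 40 hr at 37 °C. CellTiter-Glo added, 20 min room temperature, luminescence read. AC50 by Hill fit.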

[5] = Cell Viability - Mesenchymal (AID 546); details: mesenchymal cells viability, qHTS; activity change, negative = cytotoxicity: at 91.7 µM (top of the series);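 also: cells exposed to compound for 40 hours before reading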
Method in brief: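 Human renal mesenchymal cells (glomerulus-derived), 1000 cells/well, 5 hr 37 °C pre-incubation; compound 40 hr, 37 °C; CellTiter-Glo, 20 min RT; luminescence; AC50 via Hill equation.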

[6] = Cellular Toxicity (caspase-3) HepG2 (AID 654); details: HepG2 caspase-3 activation, luminescence, 0% = DMSO only, 100% = tamoxifen; series mostly up to 92.2 µM;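 also: cells exposed to compound for 16 hours before reading; 0% = DMSO alone and 100% = caspase signal from 100 µM tamoxifen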
Method in brief: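 Caspase 3/7 activation in HepG2 is measured as rising luminescence after a 16 hr treatment at 37 °C. Values are scaled between DMSO basal and 100 uM tamoxifen, and AC50 is fitted with the Hill equation.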

[7] = Cellular Toxicity (caspase-3) HUV-EC-C (AID 656); details: HUV-EC-C cells, caspase-3 activation (apoptosis), vehicle = 0, 100 µM tamoxifen = 100%; series mostly up to 92.2 µM
Method in brief: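 Concentration-dependent caspase 3/7 induction was assessed in HUV-EC-C cells exposed for 16 hours. Data scaled between DMSO and tamoxifen (100 uM) controls.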

[8] = Cellular Toxicity (caspase-3) BJ (AID 658); details: BJ fibroblasts, luminescence, normalized: DMSO 0%, staurosporine 100%; series mostly up to 91.7 µM
Method in brief: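 qHTS, BJ fibroblasts, 1000 cells/well; 5 hr preincubation, 16 hr compound, 37 °C; Caspase-Glo 3/7 reagent, 1 hr RT; luminescence. DMSO = 0%, 10 uM staurosporine = 100%. Hill-equation AC50.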

[9] = Cellular Toxicity (caspase-3) MRC-5 (AID 659); details: MRC-5 cells, luminescence, normalized: DMSO 0%, 10 µM staurosporine 100%; series mostly up to 91.7 µM
Method in brief: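 MRC-5 fibroblasts, 1500/well; 16 h cpd, 37 °C; Caspase-Glo 3/7, 1 h RT; lumi read. Norm: DMSO = 0%, 10 uM staurosporine = 100%. Hill-fit AC50 from qHTS conc-response.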

[10] = Cellular Toxicity (caspase-3) Mesangial (AID 660); details: mesangial cells, normalized: DMSO 0%, 100 µM tamoxifen 100%; series mostly up to 91.7 µM;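 also: combined caspase 3 and 7 activity read by Caspase-Glo luminescence; cells exposed to compound for 16 h before the caspase read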
Method in brief: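 Seed cells derived from normal human renal glomeruli, incubate 5 h, add compounds across concentrations and incubate 16 h at 37 °C. Caspase 3/7 activation is then quantified by luciferase light, with AC50 derived by Hill modeling.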

[11] = Cellular Toxicity (caspase-3) Hek293 (AID 664); details: HEK293 caspase-3 activation, DMSO = 0%, 100 µM tamoxifen = 100%; series mostly up to 92.2 µM;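 also: cells exposed to compound for 16 h at 37 °C before readout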
Method in brief: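 qHTS, HEK293 (human embryonic kidney), 16 h cpd exposure in complete medium. Caspase-3/7 activation = luminescence increase; normalized to DMSO/100 uM tamoxifen; Hill-fit AC50.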

[12] = MultiTox-Fluor Cytotoxicity Assay - LYMP1-003 - Live Cells (AID 962); details: LYMP1-003 lymphoblastoid cells, MultiTox-Fluor live-cell protease fluorescence; series mostly up to 92.2 µM;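 also: cells exposed to compound for 16 hours at 37 °C; 0% = DMSO only and full loss = 92 µM tetraoctylammonium bromide; cytotoxic hits lower the live-cell protease signal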
Method in brief: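 Acute cytotoxicity is scored as a drop in live-cell protease activity in human lymphoblastoid LYMP1-003 cells after 16 hr compound exposure at 37 C. AC50 values come from Hill-equation modelling of concentration-response data.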

[13] = Cell Viability - LYMP1-003 - Assay at 40 hr (AID 964); details: LYMP1-003 lymphoblastoid viability; series mostly up to 92.2 µM; also: % is scaled to controls: 0 for no effect and ±100 for the full control effect; nearly all actives have a fitted effect of over 60% in size
Method in brief: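 Luminescent ATP signal (CellTiter-Glo) served as the viability read-out after 40 hr compound treatment of human lymphoblastoid LYMP1-003 cells at 37 C. Decreases in ATP were fitted with the Hill equation to give AC50.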

[14] = Cell Viability - LYMP2-011 (AID 969); details: LYMP2-011 lymphoblastoid cells viability; series mostly up to 92.2 µM;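 also: 0% = DMSO only and full inhibition = 92 µM tetraoctylammonium bromide; nearly all actives have a fitted effect of over 60% in size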
Method in brief: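 In this qHTS cytotoxicity format, compounds are tested across concentrations on human lymphoblastoid cells in complete medium for 24 hours at 37 C. Viability is taken as cellular ATP measured by luciferase luminescence.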

[15] = Cell Viability - LYMP2-013 (AID 970); details: LYMP2-013 lymphoblastoid cells viability; series mostly up to 92.2 µM;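 also: cells exposed to compound for 24 h at 37 °C; 0% = DMSO only and full inhibition = tetraoctylammonium bromide control; nearly all actives have a fitted effect of over 55% in size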
Method in brief: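 Cytotoxicity is scored as a concentration-dependent drop in intracellular ATP in human lymphoblastoid cells after 24 hr compound exposure at 37 C. ATP is quantified by luciferase luminescence, and AC50 values come from Hill-equation modeling.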

[16] = Cell Viability - LYMP2-017 (AID 972); details: LYMP2-017 lymphoblastoid cell viability; series mostly up to 92.2 µM; also: % is scaled to controls: 0 for no effect and ±100 for the full control effect; nearly all actives have a fitted effect of over 55% in size
Method in brief: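 Cytotoxicity is scored as a concentration-dependent drop in cellular ATP in a human lymphoblastoid line after 24 hr treatment at 37 C. Values are AC50s from Hill-equation modelling.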

[17] = Cell Viability - LYMP2-010 (AID 981); details: LYMP2-010 lymphoblastoid cell viability, qHTS; series mostly up to 92.2 µM; also: % is scaled to controls: 0 for no effect and ±100 for the full control effect; nearly all actives have a fitted effect of over 55% in size
Method in brief: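 Steps: seed 2500 LYMP2-010 cells per well; incubate 5 hr at 37 C; add compound; incubate 24 hr at 37 C; add CellTiter-Glo, wait 30 min at room temperature; read luminescence. Concentration-response fitted to Hill equation for AC50.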

[18] = Cell Viability - LYMP2-012 (AID 982); details: LYMP2-012 lymphoblastoid cell viability qHTS; series mostly up to 92.2 µM;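 also: cellular ATP by luciferase luminescence where a drop means cytotoxicity; cells exposed to compound for one day before reading; 0% = DMSO only and full loss = 92 µM tetraoctylammonium bromide; nearly all actives have a fitted effect of over 55% in size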
[19] = qHTS Assay for Identification of Small Molecule Inducers of Hypoxia Response (AID 2120; active = well fitted curve in the direction sought with a large enough effect in the signal ratio, with a control signal flat, not every such curve was filed as active; the % refers to the signal ratio; also: 0% is about no effect); details: hypoxia response reporter cells, beta-lactamase ratio readout; series mostly up to 104 µM
Method in brief: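 Cell-based qHTS for reporter induction: hypoxia response element controlled beta-lactamase in ME-180 cells. Compounds incubated 17 h at 37 degrees C; activity from blue/green (460/530 nm) ratio, inducers ranked by AC50.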

[20] = target: Peroxisome proliferator-activated receptor alpha (Homo sapiens) (UniProt Q07869); assay: qHTS assay for small molecule agonists of the peroxisome proliferator-activated receptor alpha (PPARalpha) signaling pathway (AID 651778); details: PathHunter PPARalpha complementation, chemiluminescence, 6 h; max response: active compounds read high; also: % of control where 0% means no effect
Sequence of Peroxisome proliferator-activated receptor alpha (Homo sapiens) (Q07869 whole entry, looked up, the tested form may be a part): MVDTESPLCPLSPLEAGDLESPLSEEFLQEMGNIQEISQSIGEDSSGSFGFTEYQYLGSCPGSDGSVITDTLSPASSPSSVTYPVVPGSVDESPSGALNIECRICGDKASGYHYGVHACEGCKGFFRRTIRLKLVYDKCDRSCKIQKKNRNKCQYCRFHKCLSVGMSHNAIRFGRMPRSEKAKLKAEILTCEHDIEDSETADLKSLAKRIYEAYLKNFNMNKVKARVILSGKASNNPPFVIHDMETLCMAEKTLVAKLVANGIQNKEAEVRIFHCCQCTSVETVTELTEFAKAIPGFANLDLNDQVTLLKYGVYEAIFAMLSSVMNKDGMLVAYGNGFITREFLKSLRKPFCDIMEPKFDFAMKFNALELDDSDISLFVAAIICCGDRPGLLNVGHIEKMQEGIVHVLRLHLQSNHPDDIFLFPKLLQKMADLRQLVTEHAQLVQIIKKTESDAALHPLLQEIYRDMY
Method in brief: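 Enzyme-fragment complementation assay in which ligand-bound PPARalpha translocates and forms an active enzyme that generates chemiluminescence. Cells were plated overnight, exposed to compound for 6 hr at 37 C, and then given detection reagent for 60 min at room temperature.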

CCC(C)c1ccccc1O (configuration not stated)
inactive: Potency [1] > 92 µM | Potency [2] > 92 µM | Potency [3] | Potency [4] | activity change, negative = cytotoxicity [5] 1.63% and 2.6% | outcome [6] | outcome [7] | outcome [8] | outcome [9] | outcome [10] | outcome [11] | Potency [12] | Potency [13] | Potency [14] | Potency [15] | Potency [16] | Potency [17] | Potency [18] | outcome [19] | max response [20] 4.33% and -1.41% and -1.75%

Cc1ccccc1-c1ccc2ncnc(NCCN3CCOCC3)c2c1
inactive: Potency [3]

COC(=O)c1ccc(C)cc1
inactive: Potency [1] > 92 µM | Potency [2] > 92 µM | Potency [3] | Potency [4] | activity change, negative = cytotoxicity [5] -2.78% | outcome [6] | outcome [7] | outcome [8] | outcome [9] | outcome [10] | outcome [11] | Potency [12] | Potency [13] | Potency [14] | Potency [15] | Potency [16] | Potency [17] | Potency [18] | outcome [19] | max response [20] 0.456% and 0.65%

O=c1cnc2cnc(N3CCOCC3)nc2n1Cc1cccs1
inactive: Potency [3]

C/C=C\c1ccc(OC)cc1
inactive: Potency [1] > 92 µM | Potency [2] > 92 µM | Potency [3] | Potency [4] | activity change, negative = cytotoxicity [5] -1.47% | outcome [6] | outcome [7] | outcome [8] | outcome [9] | outcome [10] | outcome [11] | Potency [12] | Potency [13] | Potency [14] | Potency [15] | Potency [16] | Potency [17] | Potency [18] | outcome [19] | max response [20] -5.71%

Cc1ccc([N+](=O)[O-])c(C)c1
inactive: Potency [1] > 92 µM | Potency [2] > 92 µM | Potency [3] | Potency [4] | activity change, negative = cytotoxicity [5] 1.9% | outcome [6] | outcome [7] | outcome [8] | outcome [9] | outcome [10] | outcome [11] | Potency [12] | Potency [13] | Potency [14] | Potency [15] | Potency [16] | Potency [17] | Potency [18] | outcome [19] | max response [20] -4.28% and -0.811%

CCCCCCCCCCCCCCC1CO1 (configuration not stated)
inactive: Potency [1] > 92 µM | Potency [2] > 92 µM | Potency [3] | Potency [4] | activity change, negative = cytotoxicity [5] 2.08% | outcome [6] | outcome [7] | outcome [8] | outcome [9] | outcome [10] | outcome [11] | Potency [12] | Potency [13] | Potency [14] | Potency [15] | Potency [16] | Potency [17] | Potency [18] | outcome [19] | max response [20] -0.26% and -1.17%
